Screens (PubChem BioAssay)
Most compounds without a hit are left out; they make up all but 4.7% or so of the library.
D3 ag: agonists of human D3 dopamine receptor | P35462 | D3R DiscoveRx beta-arrestin cells, luminescence, 90 min | max activation, % | hit rate 0.58% among 410,000; in the data active = max activation above about 30%
Target sequence (P35462 whole entry, looked up): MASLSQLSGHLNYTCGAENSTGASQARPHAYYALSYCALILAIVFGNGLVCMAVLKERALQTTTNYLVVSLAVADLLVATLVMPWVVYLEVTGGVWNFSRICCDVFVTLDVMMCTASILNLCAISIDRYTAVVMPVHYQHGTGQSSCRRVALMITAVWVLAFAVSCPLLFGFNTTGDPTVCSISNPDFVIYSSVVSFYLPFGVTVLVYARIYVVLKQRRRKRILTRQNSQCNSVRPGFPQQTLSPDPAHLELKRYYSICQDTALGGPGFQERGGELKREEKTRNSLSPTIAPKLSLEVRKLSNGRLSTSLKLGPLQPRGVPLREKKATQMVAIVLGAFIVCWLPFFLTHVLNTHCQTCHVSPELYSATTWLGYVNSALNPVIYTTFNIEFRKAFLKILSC
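Agonist mode: compounds and dopamine controls were applied to plated cells for 90 min at 37 degrees C after an overnight attachment at 1500 cells/well. Luminescent read-out followed 30 - 60 minutes at room temperature with DiscoveRx detection reagent.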
TGFb inhibitor: inhibitors of TGF-b signaling. hit rate 1.2% among 410,000. Potency, µM (top dose mostly 46.1 µM), hits mostly inhibitors. HepG2 CAGA-GFP TGF-b/SMAD3 reporter, GFP fluorescence, 18 h; TGF-beta stimulated, 500 pg/mL final; also: nearly all actives have a fitted effect of over 65% in size
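TGF-beta reporter screen: HEPG2 CAGA-GFP, 1% FBS, 500 pg/mL TGF-beta final, 18 h; per-cell GFP summed per well; curves fitted and categorized by class.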
ATXN2 expr inh: ATXN2 expression inhibition. HEK-293 ATXN2-luciferase reporter, luminescence, 24 h. Potency, µM (series often up to 57 µM), hits mostly inhibitors. hit rate 0.72% among 360,000; also: nearly all actives have a fitted effect of over 55% in size
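qHTS (up to 57 uM final) was run with 24 h compound exposure of reporter cells at 37 °C. Each well was multiplexed: SteadyGlo luminescence measured ATXN2-luciferase expression after a fluorogenic Gly-Phe-AFC viability readout (25 uM final).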
D3 antag: D3 dopamine receptor (human) antagonism; P35462; D3R cells, DiscoveRx beta-arrestin luminescence, antagonist mode; hits give low values; max response, negative = inhibition, %; hit rate 2.5% among 360,000; in the data active = max response below about -50%; inconclusive = no clear call, values can overlap the other calls
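Cells plated overnight at 1500 cells/well, then exposed to library compounds with dopamine controls for 90 minutes at 37 degrees C. DiscoveRx reagent added for 30–60 minutes at room temperature; luminescence read, quantitative HTS format.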
HepG2 tox: kills HepG2 cells in TGF-b inhibitor counter-screen; HepG2 CAGA-GFP viability, ATP luminescence, 18 h; Potency, µM (series often up to 46.1 µM), most hits filed as cytotoxic; hit rate 0.76% among 410,000; AID 588856
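HepG2 CAGA-GFP cells (1000/well, DMEM with 1% FBS) received compound, then TGF-beta at 500 pg/mL final, and were incubated 18 hours at 37 degrees C. Viability was read by CellTiter-Glo luminescence. Media-only wells were set as complete cell-killing and DMSO as no toxicity.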
S2 tox: viability counter-screen for ATXN expression inhibitors | S2 cells (HEK-293 line with an ATXN2-luciferase reporter) viability, CellTiter-Fluor protease fluorescence, 24 h | Potency, µM (top dose mostly 56.7 µM), actives largely listed as cytotoxic | hit rate 0.49% among 400,000; also: nearly all actives have a fitted effect of over 40% in size
Of the large screens only hits and unclear results are named; the others gave an inactive call. Unless noted, calls follow the shape of the dose curve; as a rule, active = well fitted curve in the direction sought with a large enough effect; inconclusive = small, poorly fitted or top-dose-only effect, or another doubt; inactive = no such curve, though single readings can be large; an effect the other way counts as inactive or inconclusive.

CCCCNC(=O)C1CCN(C/C(C)=C/c2ccccc2)CC1	D3 antag -66
CC(=O)c1cccc(NC(=O)c2nc(-c3ccc(C)cc3)n3c2CCCCC3)c1	ATXN2 expr inh inconclusive, S2 tox inconclusive (no result: D3 antag)
C#CC(=O)N(c1ccc(OC)c(OC)c1)C(C(=O)NC1CCCC1)c1cccs1 (centres undefined)	TGFb inhibitor inconclusive, ATXN2 expr inh inconclusive, D3 antag -72, HepG2 tox 13µM (no result: S2 tox)
Cc1cccc(C)c1OCc1nc2c3cnn(-c4cccc(F)c4)c3ncn2n1	none (no result: ATXN2 expr inh, D3 antag, S2 tox)
COc1ccc(C(=O)NC(Nc2ccc(C)cc2)C(Cl)(Cl)Cl)cc1 (centres undefined)	TGFb inhibitor 11µM
CC(=O)/C(=C/c1ccccc1)C(=O)Nc1ccccc1C	TGFb inhibitor 13µM, D3 antag inconclusive, S2 tox inconclusive (no result: ATXN2 expr inh)
O=C(COc1ccccc1[N+](=O)[O-])Nc1ccc(NC(=O)c2cc3ccccc3o2)cc1	TGFb inhibitor inconclusive, ATXN2 expr inh inconclusive, S2 tox inconclusive
Cc1c(CCC(=O)N2CCC(C(=O)O)CC2)c(=O)oc2cc3oc4c(c3cc12)CCCC4	D3 ag 42
CCc1cc(C(=O)N2CCOCC2)c(NC2=NS(=O)(=O)c3ccccc32)s1	TGFb inhibitor inconclusive, D3 antag -68.9
O=C(NCCN1CCC(n2c(=O)[nH]c3ccccc32)CC1)c1ccc(F)c(C(F)(F)F)c1	ATXN2 expr inh inconclusive, D3 antag -84, S2 tox inconclusive (no result: TGFb inhibitor, HepG2 tox)
O=C(NC1CC1)[C@@H]1C[C@@H](Sc2nc3ccccc3[nH]2)CN1CC1CCCCC1	none (no result: D3 ag, TGFb inhibitor, ATXN2 expr inh, D3 antag, HepG2 tox)
COc1ccc(C(=O)/C=C/C(=O)N(Cc2ccccc2OC)C(C(=O)NC2CCCCC2)c2ccncc2)c(O)c1 (centres undefined)	TGFb inhibitor inconclusive, ATXN2 expr inh 23.8µM (no result: S2 tox)
CCCCn1nnnc1C(c1cc2ccccc2o1)N(CCC#N)Cc1ccccc1 (centres undefined)	D3 antag -52.7 (no result: TGFb inhibitor, HepG2 tox)
Cc1ccc(-n2cc(CNC(C)c3cnn(C)c3C)c(-c3ccc(F)cc3)n2)cc1 (centres undefined)	TGFb inhibitor 12.6µM, S2 tox inconclusive (no result: ATXN2 expr inh)
O=C(O)c1cccc2cccnc12	none
O=c1c2ccccc2[nH]c(=S)n1CCN1CCCC1	none (no result: ATXN2 expr inh)
CCOC(=O)CSc1nc2c(sc3ccccc32)c(=O)n1CCO	TGFb inhibitor inconclusive (no result: D3 antag)
CC(O)C1C(=O)N2C(C(=O)O)=C(SC3CNC(C(=O)N(C)C)C3)C(C)C12 (centres undefined)	none (no result: D3 ag, TGFb inhibitor, D3 antag, HepG2 tox, S2 tox)
NS(=O)(=O)c1ccc(N2CCCCS2(=O)=O)cc1	none (no result: D3 ag, TGFb inhibitor, D3 antag, HepG2 tox)
Cc1cccc(C#CC2=CC(=O)CC(C)(C)C2)c1	S2 tox inconclusive
COc1cc(OC)cc(C(=O)NCC(=O)Nc2ccc(C)c(Cl)c2)c1	none
CCN(C(=O)c1cc2c(s1)-c1ccccc1OC2)c1cc(OC)ccc1OC	TGFb inhibitor inconclusive, D3 antag -53.9
Cc1ccc(OCCCCNC2CCCCC2)c(C)c1	TGFb inhibitor inconclusive, ATXN2 expr inh inconclusive, D3 antag -79
N#Cc1ccc(-c2nc3ccc(Cl)cn3c2Cc2ccccc2C(F)(F)F)cc1	TGFb inhibitor inconclusive
CCC[C@@H](CNC)NC[C@H](Cc1ccccc1)NCCCCc1ccccc1	TGFb inhibitor inconclusive, ATXN2 expr inh 25µM (no result: S2 tox)
Cc1ccc(C(=O)N2CCN(CCNC(=O)C(=O)Nc3ccc(Cl)cc3)CC2)cc1	TGFb inhibitor inconclusive, D3 antag -61
O=C(Nc1ccc2c(c1)Cc1ccccc1-2)c1ccco1	D3 antag -98
C[C@@H]1O[C@@H](OC[C@H]2O[C@@H](Oc3c(-c4ccc(OCCO)c(OCCO)c4)oc4cc(OCCO)cc(O)c4c3=O)[C@H](O)[C@@H](O)[C@@H]2O)[C@H](O)[C@H](O)[C@H]1O	none (no result: TGFb inhibitor, ATXN2 expr inh, D3 antag, HepG2 tox, S2 tox)
Cc1ccccc1OCCNC(=S)Nc1ccccc1	TGFb inhibitor inconclusive
N=c1c2c(ncn1Cc1ccco1)Oc1ccc3ccccc3c1C2c1ccccc1 (centres undefined)	ATXN2 expr inh 22.4µM (no result: S2 tox)
COc1cc(O)cc(/C=C/c2ccccc2)c1	D3 ag 70
COc1ccccc1CN(C)CC(=O)NC(=O)NC1CCCCC1	none
O=C(Nc1sc2c(c1C(=O)NCC1CCCO1)CCC2)c1cc(=O)c2ccccc2o1 (centres undefined)	none (no result: D3 antag)
COc1ccc2oc(C(=O)OCC(=O)N3CCCC3=O)c(C)c2c1	none
CCCc1nc2ccccc2n2c(-c3cccc(C)c3)c3c(=O)n(C)c(=O)n(C)c3c12	none (no result: D3 antag)
O=Cc1c[nH]c2ccccc12	none (no result: D3 ag, ATXN2 expr inh, D3 antag, S2 tox)
CC(C)=CCCC(C)CN(C)CCc1ccccn1 (centres undefined)	D3 antag -64
CCOc1ccc(C(=O)C(CCC(CN(C)C)C(=O)c2ccc(OCC)cc2)CN(C)C)cc1 (centres undefined)	TGFb inhibitor 5µM, ATXN2 expr inh 5.6µM, D3 antag -85, HepG2 tox 2.8µM, S2 tox 3.2µM
Nc1c([N+](=O)[O-])cc2c3c(cccc13)CC2	D3 antag -73, S2 tox inconclusive
COc1ccc(-c2[nH]ncc2CN2CCCC(C(=O)c3ccc(OC)cc3OC)C2)cc1 (centres undefined)	none (no result: ATXN2 expr inh)
COC(=O)[C@@H]1N2C(=O)[C@@H](NC(=O)C(C)Oc3ccccc3)[C@H]2SC1(C)C (some centres undefined)	TGFb inhibitor inconclusive (no result: D3 ag, ATXN2 expr inh, D3 antag, S2 tox)
CCOC(=O)c1c(C)nn(-c2ccc(NC(=O)c3cccs3)cc2)c1C	ATXN2 expr inh 28µM
CCN(CC(=O)Nc1ccc(OC)cc1)C(=O)Cc1coc2cc(C)c(C)cc12	HepG2 tox 11.2µM
CC1COc2c(N3CCN(C)CC3)c(F)cc3c(=O)c(C(=O)O)cn1c23 (centres undefined)	D3 antag -100
O=C(NCCCN1CCN(c2ccccc2F)CC1)C1CCCN(S(=O)(=O)c2cnc[nH]2)C1 (centres undefined)	D3 antag -70.6
Cc1cc(NCCCCCCCNc2cc(C)nc3cc([N+](=O)[O-])ccc23)c2ccc([N+](=O)[O-])cc2n1	TGFb inhibitor 8.9µM, ATXN2 expr inh inconclusive, S2 tox 21µM
C[C@H]1COC(=O)[C@H](Cc2ccc(F)cc2)C/C=C\C[C@H](CC(=O)NCCO)C(=O)N1	D3 ag 30.3
CCCCn1nc2cc(C(=O)NCC34CC5CC(CC(C5)C3)C4)ccc2c1OCC	TGFb inhibitor inconclusive, D3 antag -79.0
Cn1nnnc1Sc1ncnc2scc(-c3ccsc3)c12	TGFb inhibitor 13µM, ATXN2 expr inh 14µM, S2 tox inconclusive (no result: D3 ag, D3 antag)
O=c1oc2ccccc2nc1/C=C(\O)c1ccccc1	none (no result: ATXN2 expr inh)
